Test results: article PMC4336329 (PLoS ONE, 2015)
The whole screen tested about 310,000 compounds, of which about 14,000 (4.5%) showed an effect of 50% or more. The effect is printed as a negative number. What follows is part of a selection rich in strong results, with near analogues and random picks from the rest.

target: human ether-à-go-go-related gene (hERG) potassium channel (human, UniProt Q12809); assay: primary screen, population patch clamp on CHO cells stably expressing hERG; higher = less effect of the substance
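Also: peak tail current of the secondary pulse compared with the same well before compound.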

Sequence of human ether-à-go-go-related gene (hERG) potassium channel (Q12809 whole entry, looked up): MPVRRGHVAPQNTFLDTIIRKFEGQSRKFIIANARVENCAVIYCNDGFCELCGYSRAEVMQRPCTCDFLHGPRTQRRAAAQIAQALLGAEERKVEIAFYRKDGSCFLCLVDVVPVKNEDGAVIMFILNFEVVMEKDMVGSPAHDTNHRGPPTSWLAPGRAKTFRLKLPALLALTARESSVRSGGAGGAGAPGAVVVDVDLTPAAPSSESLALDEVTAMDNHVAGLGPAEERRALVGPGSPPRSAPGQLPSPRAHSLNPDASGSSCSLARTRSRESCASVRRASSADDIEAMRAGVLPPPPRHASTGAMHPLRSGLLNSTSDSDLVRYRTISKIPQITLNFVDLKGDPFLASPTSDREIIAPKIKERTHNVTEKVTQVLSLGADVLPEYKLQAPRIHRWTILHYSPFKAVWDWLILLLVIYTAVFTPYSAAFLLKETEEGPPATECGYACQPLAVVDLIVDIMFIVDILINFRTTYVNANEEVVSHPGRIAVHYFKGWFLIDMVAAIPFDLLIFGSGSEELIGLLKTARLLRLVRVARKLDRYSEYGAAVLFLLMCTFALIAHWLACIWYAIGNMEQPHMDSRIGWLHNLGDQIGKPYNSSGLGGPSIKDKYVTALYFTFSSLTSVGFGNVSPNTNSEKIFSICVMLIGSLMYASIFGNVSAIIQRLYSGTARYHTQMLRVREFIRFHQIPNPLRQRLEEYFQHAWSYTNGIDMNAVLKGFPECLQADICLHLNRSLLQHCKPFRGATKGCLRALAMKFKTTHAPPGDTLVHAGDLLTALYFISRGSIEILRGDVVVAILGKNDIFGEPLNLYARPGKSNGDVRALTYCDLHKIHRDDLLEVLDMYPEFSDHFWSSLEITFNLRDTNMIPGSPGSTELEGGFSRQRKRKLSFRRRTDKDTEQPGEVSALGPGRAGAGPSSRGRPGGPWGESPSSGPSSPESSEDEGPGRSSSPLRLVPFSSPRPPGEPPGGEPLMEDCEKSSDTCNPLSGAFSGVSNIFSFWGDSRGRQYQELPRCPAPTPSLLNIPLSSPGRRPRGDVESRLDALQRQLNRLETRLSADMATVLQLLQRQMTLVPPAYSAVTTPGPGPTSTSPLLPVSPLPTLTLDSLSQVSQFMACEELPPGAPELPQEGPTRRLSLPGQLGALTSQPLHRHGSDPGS

SMILES | hERG current change (%, negative = inhibition) at 10uM [%]
CN(CCOc1cccc2ccccc12)Cc1ccccc1.O=C(O)C(=O)O | 0.659
O=C(NC(=S)Nc1ccccc1N1CCN(C(=O)c2ccccc2)CC1)c1cccs1 | 9.73
COc1ccc(CCNc2nc(=O)[nH]nc2C)cc1OC | 2.35
Cc1ccc(NC(=O)CCNC(=O)c2ccccc2Cl)cc1S(=O)(=O)N1CCOCC1 | -8.82
CSCCC(NS(=O)(=O)c1ccccc1)C(=O)OCc1cc(=O)oc2cc(O)ccc12 (stereo not drawn) | -57.3
COCCNC(=O)C1CCN(S(=O)(=O)c2c(C)noc2/C=C/c2cccs2)CC1 | -34.7
CCCn1c2c(c(O)c(C(=O)NCc3ccccc3)c1=O)CCCC2 | 17
CC(C)c1ccc(N(CC(=O)N/N=C/c2ccc(OC3CSC3)cc2)S(=O)(=O)c2ccccc2)cc1 | 12.8
Nc1nc(SCc2nc3sc4c(c3c(=O)[nH]2)CCCC4)n[nH]1 | 8.47
O=C(CCCSc1nc2ccccc2[nH]1)NCc1ccc(Cl)cc1 | -62.3
Cc1nn(CC(=O)Nc2ccc3c(c2)nc(CN2CCCC2)n3C)c(=O)c2ccccc12 | -13.4
CC1CC(C)CN(CC(O)COCc2ccccc2)C1.Cl (stereo not drawn) | -7.79
Cc1csc2c(N3CCN(C(=O)Nc4ccccc4)CC3)ncnc12 | -25.4
O=C1CC(c2ccccc2)Cc2nc(N3CCc4ccccc4C3)ncc21 (stereo not drawn) | -2.75
COc1ccc(/C=N/N2CCN(c3ccccc3OC)CC2)cc1OC | -19.7
CCN(CC)CC(=O)N1CCCC(N2CCN(c3cccc(C(F)(F)F)c3)CC2)C1 (stereo not drawn) | -10.5
CN(CC(=O)NC1CCN(Cc2ccccc2)CC1)S(=O)(=O)c1ccc(Cl)s1 | -67.9
COc1ccc(/C=C/C(=O)NC2CCN(Cc3ccccc3)CC2)cc1OC | -29
CCOC(=O)N1CCC(NC(=O)c2cc3cc4cc(OC)ccc4nc3o2)CC1 | -16.2
Cc1ccccc1CN1CCC(n2nccc2NC(=O)c2ccc3c(c2)OCO3)CC1 | -9.06
Cc1cc(CNC(=O)COc2ccc(C)c(C)c2)c2ccccc2n1 | 2.15
CCOC(=O)c1cn(Cc2ccc(C)cc2)c2cc(F)ccc2c1=O | -10.9

SMILES | hERG current change (%, negative = inhibition) at 10uM [%]
CN1CCc2c(sc3c2C(=O)NC(c2ccc4c(c2)OCO4)N3)C1 (stereo not drawn) | -16.5
Cc1cc(SCC(=O)N2CCN(C(=O)c3ccco3)CC2)c(C)cc1Br | -62.3
Cc1ccc(C)c(OCC(=O)NCC(c2ccco2)N2CCCCC2)c1 (stereo not drawn) | -2.72
CCCN(CC(=O)Nc1ccccc1C)C(=O)C1CCN(c2ncnc3sc(C)c(C)c23)CC1 | -76.2
CCOC(=O)C1(CCOc2ccccc2)CCN(Cc2cccn2-c2ncccn2)CC1 | -76.4
CC(C)Sc1nc(N2CCOCC2)c2c(c1C#N)CC(C)(C)SC2 | 5.69
COc1ccc(CCNC(=O)CSc2nnc3ccc(-c4ccccn4)nn23)cc1 | -51.6
COc1cccc(CN2CCN(Cc3cc4ccccc4[nH]3)CC2CCO)c1 (stereo not drawn) | -59.7
Cc1cc(NS(C)(=O)=O)c(=O)n(Cc2c(F)cccc2Cl)c1 | 8.86
Cc1nc([N+](=O)[O-])cn1Cc1cccc2ccccc12 | 10.2
O=C(c1ccc(COc2ccc(F)cc2)o1)n1cccn1 | 4.97
O=C1CC(N2CCC(n3c(=O)[nH]c4ccccc43)CC2)C(=O)N1Cc1ccccc1 (stereo not drawn) | -21.4
O=C(NCc1ccc2c(c1)OCO2)c1cc(-c2ccncc2)nc2ccccc12 | -67
O=C1CCC(C(=O)N2CCN(c3ccccc3Cl)CC2)CN1CC1CCCCC1 (stereo not drawn) | -72.2
O=c1cc(CN2CCCCC2)nc(C2CC2)[nH]1 | -2.2
O=C(/C=C/c1ccc2ccccc2n1)N1CCN(c2ccccc2)CC1 | -52.1
O=C(C1CC(=O)N(c2ccc(F)cc2)C1)N1CCN(c2ccccc2)CC1 (stereo not drawn) | -58.3
CSc1nc(NCc2ccco2)c2ccccc2n1 | 2.5
O=C1C2CCCN2C(=O)N1CCCN1CCN(c2cccc(Cl)c2)CC1 (stereo not drawn) | -2.8
OCCOCCn1c(C2CCCN2c2nc(-c3ccc(F)cc3)cs2)nc2cc(C(F)(F)F)ccc21 (stereo not drawn) | -75.1
CCCNC(=O)CSc1nc2ccccc2c(=O)n1CCC | 3.3
O=C(COC(=O)c1ccc(S(=O)(=O)NCc2ccco2)cc1)NC1CCCCC1 | -1.72

SMILES | hERG current change (%, negative = inhibition) at 10uM [%]
CCC(C)(C)NC(=O)CN(C(=O)CCC(=O)Nc1ccccn1)c1ccc(F)c(Cl)c1 | -1.31
COc1cc(-c2nnc(SC/C=C/c3ccccc3)n2N)cc(OC)c1OC | -3.66
COc1ccccc1OCC(=O)Nc1ccccc1C(=O)NC1CC1 | -8.86
O=C(c1ccccc1[N+](=O)[O-])N1CCC2(CC1)OCCO2 | 3.53
Cn1c(=O)[nH]c2nncnc2c1=O | -13
COc1ccc2nc(C)cc(N/N=C/c3cccc(OC)c3O)c2c1 | -13
CCn1c(SCc2nc3ccccc3s2)nnc1-c1cccs1 | -60
COCCn1nnnc1C(c1ccc(Cl)cc1)N1CCN(C(=O)c2ccco2)CC1.Cl (stereo not drawn) | -22.4
O=C(O)Cn1ccnc1 | 4.81
CN(C(=O)COC(=O)c1cn(-c2ccccc2)nc1-c1ccccc1)C1CCS(=O)(=O)C1 (stereo not drawn) | -16.6
CC(=O)c1ccc2c(c1)C1C(Cl)C(Sc3ccccc3[N+](=O)[O-])CC1C(c1ccccc1)N2 (stereo not drawn) | 15.1
ON1C2CCCCC2N(O)C1c1ccccc1 (stereo not drawn) | 13.2
Cc1c(CCOC(=O)C23CC4CC(CC(C)(C4)C2)C3)sc[n+]1CC(=O)c1ccccc1.[Br-] | -26.7
O=[N+]([O-])c1ccc2[nH]nc(-c3ccccc3)c2c1 | 9.26
CCOC(=O)c1[nH]cnc1C(=O)Nc1cccc(OC)c1 | 2.14
CN(C)CCCN=Cc1c(O)n(Cc2ccc3c(c2)OCO3)c(=O)c2ccccc12 | -49.1
COc1cc(OC)cc(C(=O)N[C@H](C(=O)Nc2cc(C)cc(C)c2)C(C)C)c1 | -54.7
O=c1[nH]nc(Sc2ncnc3sccc23)n1CCc1ccccc1 | -18.3
N#Cc1ccc(-c2nc3ccccc3nc2-c2ccccc2)cc1C#N | 21.7
COc1ccc(/C=N/Nc2ncc(C(F)(F)F)cc2Cl)c(OC)c1OC | -1.15
COc1ccc(-n2c(Cc3cccn3C)nnc2SCC(=O)Nc2nccs2)cc1 | -9.82
Cc1cc(=O)n2ccsc2n1 | 3.28
